{
  "source": "PubChem BioAssay (Tox21)",
  "note": "Results filed as inconclusive are left out. Entries that show only a call come without a potency. Activity calls are given as the source filed them. Calls follow the shape of the full dose curve. Positions of bridges follow the written chain, without caps; N, C: chain ends. Where a SMILES comes first, the peptide text is derived from it. Non-standard residues stand in square brackets, D forms with d. Residues, ends and D or L forms follow the SMILES beside them. hArg = N=C(N)NCCCC[C@H](N)C(=O)O; Mpa = O=C(O)CCS",
  "data": [
    {"assay": "qHTS assay to identify small molecule antagonists of the sonic hedgehog signaling (Shh) pathway (AID 1259369); also: nearly all actives have a fitted effect of over 45% in size", "details": "NIH/3T3 Gli1-Luc reporter, Shh antagonist, luminescence 24 h; series mostly up to 92.4 µM", "source_text": "U.S. Tox21 Program National Center for Advancing Translational Sciences [NCATS] NIH Chemical Genomics Center [NCGC] U.S. Environmental Protection Agency [EPA] National Institutes of Environmental Health Sciences [NIEHS] National Toxicology Program [NTP] U.S. Food and Drug Administration [FDA] Tox21 Assay Overview: The sonic hedgehog (Shh) pathway is essential for normal embryonic development. Dysregulation of the Shh pathway can cause severe developmental defects in organs. Therefore chemicals that interfere with the pathway are potential developmental toxicants. A cell line designated 3T3Gli1-Luc (DMB/OARSA/CFSAN/FDA, Laurel, MD), a NIH/3T3 derived clone containing stably integrated Gli1-Luc reporter is used to detect chemical interference of the Shh pathway, by changes in the expression of the firefly Luc gene under the control of the Gli1 transcriptional response element. This cell line was used to screen Tox21 libraries for identifying and prioritizing the potential developmental toxicants that interfere Shh pathway. Conditioned medium-stimulated mode was used to screen for chemicals inhibiting Shh signaling.\nTox21 Assay Protocol Summary: 3T3 Gli1-Luc cells were dispensed at 2,000 per well in 5uL of culture medium into white solid bottom 1536-well plates (Greiner Bio-One, Monroe, NC) using a Multidrop Combi (Thermo Scientific, Waltham, MA) dispenser. The assay plates were incubated at 37 C and 5% CO2 for 4hr, and then 23nL of compounds dissolved in DMSO and positive control were transferred using a Pintool station (Wako, San Diego, CA). The compound transfer was followed by the addition of 1ul conditioned medium or assay buffer using two separate tips of Flying Reagent Dispenser (FRD, Aurora Discovery, San Diego, CA). The assay plates were incubated at 37C and 5% CO2 for 24hr. For luciferase read, 4uL of Amplite Luciferase reporter gene assay reagent (AAT Bioquest, Inc. Sunnyvale, CA) was added to each well of the assay plates using FRD and incubated at room temperature for 30min. The luminescence signal was measured using a ViewLux plate reader (Perkin Elmer, Shelton, CT).", "values": [
      {"smiles": "Cc1ncc([N+](=O)[O-])n1CC(C)O", "note": "(stereo not given)", "Potency": "inactive"},
      {"smiles": "O=C(Cn1ccnc1[N+](=O)[O-])NCc1ccccc1", "Potency": "inactive"},
      {"smiles": "O=C(CCCl)NCCc1ccccc1", "Potency": "inactive"},
      {"smiles": "OCC1CCC(CO)CC1", "note": "(stereo not given)", "Potency": "inactive"},
      {"smiles": "O=C(Cl)c1ccccc1[N+](=O)[O-]", "Potency": "inactive"},
      {"smiles": "O=C(NCN1CCOCC1)c1cnccn1", "Potency": "inactive"},
      {"smiles": "CC(=O)C1C(=O)C=C(C)OC1=O", "note": "(stereo not given)", "Potency": "inactive"},
      {"smiles": "CC(=O)OC(C)=O", "Potency": "inactive"},
      {"smiles": "CC(C)=CCC/C(C)=C/COC=O", "Potency": "inactive"},
      {"smiles": "N#Cc1ccccc1O", "Potency": "inactive"},
      {"smiles": "CCC(=O)c1c(O)cc(O)cc1O", "Potency": "inactive"},
      {"smiles": "Cc1ccc(C(C)NC(=O)[C@@H](NC(=O)OC(C)C)C(C)C)cc1", "note": "(stereo not given in full)", "Potency": "inactive"},
      {"smiles": "CC1(C)CC(OC(=O)CCCCCCCCC(=O)OC2CC(C)(C)NC(C)(C)C2)CC(C)(C)N1", "activity change, negative = inhibition": "-29.1% [at 19 µM] (inactive)"},
      {"smiles": "CCCCOC(=O)[C@H](C)O", "Potency": "inactive"},
      {"smiles": "CCC(C)C(C)=O", "note": "(stereo not given)", "Potency": "inactive"},
      {"smiles": "CCCC(CC)c1ccccc1", "note": "(stereo not given)", "Potency": "inactive"},
      {"smiles": "CC(=O)N[C@@H](CO)C(=O)N[C@@H](CC(=O)O)C(=O)N[C@@H](CCCCN)C(=O)N1CCC[C@H]1C(=O)O", "note": "(Ac-SDKP-OH)", "Potency": "inactive"},
      {"smiles": "CCCCCCCCCCCCCCCCCC#N", "Potency": "inactive"},
      {"smiles": "CC/C=C\\CCOC(=O)c1ccccc1O", "Potency": "inactive"},
      {"smiles": "CN(C)CCOC(=O)C(c1ccccc1)C1(O)CCCC1", "note": "(stereo not given)", "Potency": "inactive"},
      {"smiles": "COc1ccc2c(c1)c1c3n2CCN(C)C3=NCC1", "Potency": "inactive"},
      {"smiles": "CCn1cc(C(=O)O)c(=O)c2cnc(N3CCCC3)nc21", "activity change, negative = inhibition": "29.2% [at 8.39 µM] (inactive)"},
      {"smiles": "Cc1ccc(C)c([N+](=O)[O-])c1", "Potency": "inactive"},
      {"smiles": "O/N=C/C=N/O", "Potency": "inactive"},
      {"smiles": "C[Si]1(C)O[Si](C)(C)O[Si](C)(C)O[Si](C)(C)O[Si](C)(C)O1", "Potency": "inactive"},
      {"smiles": "COC(=O)c1ccccc1C(=O)O", "Potency": "inactive"},
      {"smiles": "OC[C@@H](O)C(O)[C@@H](O)CO", "note": "(stereo not given in full)", "Potency": "inactive"},
      {"smiles": "O=C(O)CNC(=O)CNC(=O)CNC(=O)CSC(=O)c1ccccc1", "Potency": "inactive"},
      {"smiles": "Nc1nnnn1-c1ccccc1", "Potency": "inactive"},
      {"smiles": "CC(C)=CCC[C@@](C)(O)[C@H]1CC=C(C)CC1", "Potency": "inactive"},
      {"smiles": "C/C=C(\\C)C(C)=O", "Potency": "inactive"},
      {"smiles": "COC(=O)CCCCC(CCSS/C(CCO)=C(\\C)N(C=O)Cc1cnc(C)nc1N)SC(C)=O", "note": "(stereo not given)", "Potency": "inactive"},
      {"smiles": "CC1(C)O[C@H]2CC(=O)OC[C@]23[C@H]2CC[C@@]4(C)[C@H](c5ccoc5)OC(=O)[C@H]5O[C@]54[C@]2(C)C(=O)C[C@@H]13", "Potency": "inactive"},
      {"smiles": "O=C=NCC1CCCC(CN=C=O)C1", "note": "(stereo not given)", "Potency": "inactive"},
      {"smiles": "CCCCCCCCCCCCCBr", "Potency": "inactive"},
      {"smiles": "c1ccc(B(c2ccccc2)c2ccccc2)cc1", "Potency": "inactive"},
      {"smiles": "NC(=O)[C@@H]1CSSCCC(=O)N[C@@H](CCCCN=C(N)N)C(=O)NCC(=O)N[C@@H](CC(=O)O)C(=O)N[C@@H](Cc2c[nH]c3ccccc23)C(=O)N2CCC[C@H]2C(=O)N1", "note": "([Mpa][hArg]GDWPC-NH2; disulfide 1-7)", "Potency": "inactive"},
      {"smiles": "COCCc1ccccn1", "Potency": "inactive"},
      {"smiles": "ONc1ccccc1", "Potency": "inactive"},
      {"smiles": "c1ccc2c(CC3=NCCN3)cccc2c1", "Potency": "inactive"}
    ]}
  ]
}
